Reference: paper PMC13494018
A number with no mark means an inactive call. How the calls were made is not given here.

Molecular target: VTCN1, Q7Z7D3
Sequence (Q7Z7D3 whole entry): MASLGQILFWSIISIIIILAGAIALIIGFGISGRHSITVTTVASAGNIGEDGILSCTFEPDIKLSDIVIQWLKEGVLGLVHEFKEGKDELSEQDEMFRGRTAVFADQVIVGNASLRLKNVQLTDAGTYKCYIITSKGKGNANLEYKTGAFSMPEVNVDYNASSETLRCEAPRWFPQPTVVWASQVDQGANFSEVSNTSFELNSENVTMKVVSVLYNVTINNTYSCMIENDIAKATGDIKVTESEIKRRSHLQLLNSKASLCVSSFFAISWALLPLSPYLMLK

B1: d4r4_design_ppi_471_dldesign_0_cycle1_af2pred (protein)
chain: EEAKKVAEEAKKVGKEAAKAGLEKLAAEAFEASYKVKAAYDFYKKNPEKGKEILEEEVKEAKKVIEKAKKEIKKAKAKA
- binding in a display sort: not found

B2: d4r4_design_ppi_486_dldesign_0_cycle1_af2pred (protein)
chain: MEEVVKKAEEAAKKAVEAAREAAKKNAADPEKVKYLAELAQEALEARAVALAKPELAEEELKKIEEKRKKAEEILA
- binding in a display sort: not found

B3: d4r4_design_ppi_344_dldesign_0_cycle1_af2pred (protein)
chain: DPLTLAQEGLTEARYNAKDPEKALAILTATVAAGTAALAALAADPATAPLAAAGLATLARYGAKVGAEILANAKEKEA
- binding in a display sort: not found

B4: d4r4_design_ppi_490_dldesign_0_cycle0_af2pred (protein)
chain: AKTEEEAKKAATEASEAVADLRGYEQEAKIKGNEEAAKVAKEAIKEAAKLAKEAAASKDPKEALKLAKEALKVAKKAIEEVKKLLE
- binding in a display sort: not found

B5: d4r4_design_ppi_269_dldesign_0_cycle1_af2pred (protein)
chain: DVEEAREKNLEIAKKAIEEARKVAKEAEKKPEYREKAKELRKEAEELEKLAEEGKKDPLMATLAGVQGRRLLEEARKLRKELEEE
- binding in a display sort: not found

B6: d4r4_design_ppi_253_dldesign_0_cycle1_af2pred (protein)
chain: MEEKKEEARRIVREAREEARKAAAESPEAALKAAEKVKERRKELEEKVDFKTAESASARFEQIIEALKIAAKKLAA
- binding in a display sort: not found

B7: d4r5_design_ppi_34_dldesign_0_cycle0_af2pred (protein)
chain: EEEKKEAAKKAAELIERAIEAAKTEGKEYGIIYMEAAVEAAKKVGLGEKAKEALKALEKDEEEGIKLAKELREEFEKLI
- binding in a display sort: not found

B8: d4r4_design_ppi_299_dldesign_0_cycle0_af2pred (protein)
chain: KSELAKKAADETSKALSYIRAFAKYKPEKGKEIEDLLLDEEKMEEAAELAEKAAKEAETEEEKEIAKKAAEHIRKAKEYLEKLK
- binding in a display sort: not found

B9: d4r4_design_ppi_253_dldesign_0_cycle0_af2pred (protein)
chain: MEELREEARRRMREARERAGEAAATSPEAAREAAEEVRRIAEELRKRVDWQTGARAEAQAEQIVEALERAAKAMEA
- binding in a display sort: not found

B10: d4r4_design_ppi_349_dldesign_0_cycle1_af2pred (protein)
chain: SEAAKYKAQYEATKKQLKETSAKLKEEKKNLSAETYKEYANKLQEARQKSTYYKAKGDYKNALAAMQEALDIAQQALAEAQKAK
- binding in a display sort: not found

B11: d4r4_design_ppi_394_dldesign_0_cycle1_af2pred (protein)
chain: MEIQKENDAEAGLERAKHAKEVAKKALENKPKLSLEEVAEILKKAAERAEKAAKTEEGKKLAKELKEEAKKVEAELKKAQ
- binding in a display sort: not found

B12: d4r4_design_ppi_265_dldesign_0_cycle1_af2pred (protein)
chain: SKEEEEAKKTKEEAEKRLKKALEEAKKLGEAEVDAVKQIVEAGKKAAAAAETPKEAAEALAKAAKTAESIIKTAKEAKKR
- binding in a display sort: not found

B13: d4r5_design_ppi_19_dldesign_0_cycle0_af2pred (protein)
chain: MEEKLKEAAKKVQEAYQLAAENKEKREELRELAKKARESLKEAEKAYKEGKEEEAEKYLEKSFEYNKEAEELYKKTKKEKEEKEKK
- binding in a display sort: not found

B14: d4r4_design_ppi_491_dldesign_0_cycle1_af2pred (protein)
chain: SANKELADAIKEAAKEAQAAANAAKEAYADDPAKAKEFADKMEKKIDEAHNSDLETAKKIAEEAKKEKEKAKAALKKAKA
- binding in a display sort: not found

B15: d4r4_design_ppi_251_dldesign_0_cycle1_af2pred (protein)
chain: DSDEKAKELLEEAEKYLEEGEKLMEEGKYEEAVLLYRRAQVAALSAELSATTEELKEKAKELLKKAEEKLKEAEEALKKAEEEKK
- binding in a display sort: not found

B16: d4r4_design_ppi_240_dldesign_0_cycle0_af2pred (protein)
chain: MKEKQEKARAEARAEHVKEAIEKYYKEAAKGDKKEALKKTAEFAKEAAKKAKYPLTKEIALALAEEYAKKAA
- binding in a display sort: not found

B17: d4r4_design_ppi_303_dldesign_0_cycle0_af2pred (protein)
chain: MAERAAIMEEARENAIKAYEYAVKLKKIDPELGKEYMKKIDKLMKEAVEAAKDAEKAKKKAEEIKKLAEEIEKIAKEK
- binding in a display sort: not found

B18: d4r4_design_ppi_490_dldesign_0_cycle1_af2pred (protein)
chain: AEVEKEAKKAATEAREAVAELRGLAQEAKLKGVEEAKKVAEEAIKEASALLKEAAKEKDPEKALKLAKEAYKVAKEAIKKAKKLLE
- binding in a display sort: not found

B19: d4r4_design_ppi_481_dldesign_0_cycle1_af2pred (protein)
chain: MADEASAEIRLENAKDAAKIWIKKVEKIDPELAKEYAAKMKEAAKKPDKEGAKKAREIAKEVKKKAEELEKKAKEKEEEKKKEEEEK
- binding in a display sort: not found

B20: d4r4_design_ppi_269_dldesign_0_cycle0_af2pred (protein)
chain: SVEEAKKKNLKIAEEAIKLAEEVAKELEKNEKYKEKAEEFKKKAKELKELKKKGEEDALDATLAGVYGKRLKKKAEEEKKKLEEE
- binding in a display sort: not found

B21: d4r4_design_ppi_257_dldesign_0_cycle1_af2pred (protein)
chain: AEAKAAREAEFKALVEKAEAAADAAMAKATTIEEKKAILDLFNEAARHAKRGAANPETAAADLAAAKAKLAEIEAKAKA
- binding in a display sort: not found

B22: d4r5_design_ppi_7_dldesign_0_cycle1_af2pred (protein)
chain: EESKELRIKAISLLSSAAFYAKTLGPEGKYFEKAAELALTDLEKAIEEAKKALKAAEKLDKELAKRVEKAIEYLKKALE
- binding in a display sort: not found

B23: d4r4_design_ppi_349_dldesign_0_cycle0_af2pred (protein)
chain: SEKEKLLEKYKETLEELRKVRKELAKEKKNLDKETFTKIANELQDARNESAYYKQQGDYKKALEAAEKALEIAKEGLKKAKEAA
- binding in a display sort: not found

B24: d4r4_design_ppi_356_dldesign_0_cycle1_af2pred (protein)
chain: DLEEKAKEGLKKMEEEGKKNPELGKKVKELLEKGKEDGLKGVVEAAKLLTKEAGEEIKPYAAAIVHYERLKK
- binding in a display sort: not found

B25: d4r5_design_ppi_25_dldesign_0_cycle0_af2pred (protein)
chain: EKEEALKKAANIIQKMREEGTAGINEAKVSGSKEIAKEAIKKAEELAKKALEEASKATPEDYEKAKEKVKRILERLKKEAEKVIKE
- binding in a display sort: not found

B26: d4r5_design_ppi_37_dldesign_0_cycle0_af2pred (protein)
chain: GGAVDQVVDNVAKAVGAEAGARIRAAYEEGPEKAIATLEELAARLAAEDPELGAKAAKAARVLRSIVEDEKR
- binding in a display sort: not found

B27: d4r5_design_ppi_25_dldesign_0_cycle1_af2pred (protein)
chain: EEKEAVKKAAKIIQEMREKGLELIHEAKIKGSKEIAEEGIKKAEELGKKALEAAEKASPEERKKVEEKVEKTLKRIKEEAEKVIKE
- binding in a display sort: not found

B28: d4r5_design_ppi_20_dldesign_0_cycle1_af2pred (protein)
chain: MNLEELKKKVKEYTKELGKKAGVSEEEIKELAELAAEAASLSSDTTKEVLEDYAKESSEKVAKVAKETAEYAIEIKKKAR
- binding in a display sort: not found

B29: d4r4_design_ppi_471_dldesign_0_cycle0_af2pred (protein)
chain: EEAEKVAKEAREVGKEAAEAGLKKTAAEAFAAANRVRAALAFKKANPEKGQPILEEEVKEAKEVIEKAKKEIAAKKAAA
- binding in a display sort: not found

B30: d4r4_design_ppi_338_dldesign_0_cycle1_af2pred (protein)
chain: SLNEEAKKEAEKLVEKAKKALKESPEAGEKAVKEMANKYHEYLELGVDKEVVERLRKEAKELKEEVKRKKKELEEEKLA
- binding in a display sort: not found

B31: d4r4_design_ppi_373_dldesign_0_cycle1_af2pred (protein)
chain: SEKEARIKEAVALMDKAAEEAAEKAKTTELANKAFRAATTAAKAAASGEDWPKGEAAVKELKKADPEAGKIIEEAAKQAAEIIA
- binding in a display sort: not found

B32: d4r4_design_ppi_396_dldesign_0_cycle0_af2pred (protein)
chain: AEAAAFAAAKAAAAKAFAEAYEAANALLASGKYKEEAEKGKKELKELAKKLKAAKTAEEAKKVAEEAKKLAEKLKKLLEEAE
- binding in a display sort: not found

B33: d4r5_design_ppi_34_dldesign_0_cycle1_af2pred (protein)
chain: EEEKLKAAEAAARNLKLAIEAAKTEGKEYGILYMESAVQAGEIVGLGEKVKETKEALEKNPEEGIKLAEELKKEFEAIV
- binding in a display sort: not found

B34: d4r4_design_ppi_410_dldesign_0_cycle0_af2pred (protein)
chain: AAAAAAAQKAEMDRTVAAAERQTAILEKRLKAAGLTALADKVKAALAALKAAAEAGDYEAAKKAAAALAKAAAEAREAVAEKEVKA
- binding in a display sort: not found

B35: d4r4_design_ppi_411_dldesign_0_cycle1_af2pred (protein)
chain: SAAEVAALEKAARAAIAAALAAAKAALADPSTLAEQKKAAEAALAAAREAAAAARWKDYEVGEALRKELAAAEKEVKATIAEAQKKKE
- binding in a display sort: not found

B36: d4r4_design_ppi_439_dldesign_0_cycle1_af2pred (protein)
chain: AEEEERERRVREAAEWLVEAPVRLANEAALRAGELAGDSDLALEIQALNNYNREEGARAALASPAREVVAEATEEVRRRREAERAAA
- binding in a display sort: not found

B37: d4r4_design_ppi_486_dldesign_0_cycle0_af2pred (protein)
chain: MEETIERAKEAAREALEAAREAAKKNAADPEKVKKLAELAQKAQEARAEALAKPEKAEEALKRIEEYLKEAKEILE
- binding in a display sort: not found

B38: d4r4_design_ppi_373_dldesign_0_cycle0_af2pred (protein)
chain: AARAAAQKEAVALMAEAAEKAAEKAKKTSVAAEAFRAATKAAQAAASGEKWPEGEAAVEKLKKLDPEAGKIIAEAAAKAKAIMA
- binding in a display sort: not found
